Rows were chosen to be rich in hits. Some 1.6% of all compounds tested hit in one or more screens of this group.
Fam108B inh = blocks mouse Fam108B hydrolase in RBBP9 counter-screen; 300,000 tested, 0.33% active; inhibition, % at 9.51 µM; recombinant Fam108B, FP-Rh probe fluorescence polarization;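 active = inhibition above the screen mean inhibition plus 3 SD, computed separately per campaign, cut at about 18% in these data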;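 also: inhibitors lower polarization as less probe binds the enzyme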
PME-1 inh = PME-1 (human) inhibition; Q9Y570; recombinant PME-1, FP-Rh probe fluorescence polarization; inhibition, % at 5.9 µM; 320,000 tested, 0.53% active;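 active = inhibition above the campaign mean of all compounds plus 3 SD, cut at about 26% in these data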;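 also: competitive labeling of PME-1 active site by serine hydrolase directed probe; inhibitors block probe labeling so polarization falls and inhibition rises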
MEX-5 binding = C. elegans MEX-5 TCR-2 RNA binding activity | Q9XUB2 | MEX-5/FITC-TCR2 RNA binding, fluorescence polarization; active compounds read low | activity score (negative = inhibition of binding), % at 10 µM | 300,000 tested, 0.38% active;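 active = inhibition past about -25% in most replicates, and total fluorescence under double the plate's negative control median, limit read from the data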
LYPLA1 counter = LYPLA1 (human) inhibition in PME1 counter-screen. inhibition, % at 5.9 µM. O75608. 320,000 tested, 0.16% active. AID 2174. recombinant LYPLA1, FP-Rh probe fluorescence polarization;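 active = inhibition above the mean of all tested compounds plus 3 SD, set per campaign, cut at about 14% in these data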;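 also: inhibitors block serine hydrolase probe labeling of LYPLA1 so polarization falls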
Target sequence (O75608 whole entry, looked up): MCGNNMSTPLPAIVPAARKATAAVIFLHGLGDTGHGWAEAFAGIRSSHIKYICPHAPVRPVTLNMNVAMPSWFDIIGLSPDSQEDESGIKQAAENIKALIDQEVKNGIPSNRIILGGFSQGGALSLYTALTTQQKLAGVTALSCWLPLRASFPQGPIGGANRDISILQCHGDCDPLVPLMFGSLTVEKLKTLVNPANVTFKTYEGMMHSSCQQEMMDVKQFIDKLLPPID
PREPL inh = human PREPL enzyme inhibition; inhibition, % at 5.96 µM; recombinant PREPL, fluorescence polarization activity-based probe; 320,000 tested, 0.68% active; in the data active = inhibition above about 43%
LYPLA2 counter = blocks human lysophospholipase 2, a PME1 counter-screen; O95372; recombinant LYPLA2, FP-Rh probe fluorescence polarization; inhibition, % at 5.9 µM; 320,000 tested, 0.38% active;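 active = inhibition above the screen-wide mean plus 3 SD, limit set per campaign, cut at about 26% in these data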
Target sequence (O95372 whole entry, looked up): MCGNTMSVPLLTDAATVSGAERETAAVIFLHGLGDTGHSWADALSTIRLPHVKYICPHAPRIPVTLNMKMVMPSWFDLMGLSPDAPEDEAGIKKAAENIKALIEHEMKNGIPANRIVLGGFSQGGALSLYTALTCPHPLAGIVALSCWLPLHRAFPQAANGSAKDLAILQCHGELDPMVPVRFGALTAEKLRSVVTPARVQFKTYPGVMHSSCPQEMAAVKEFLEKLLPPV
LYPLA2 conf = LYPLA2 (human) inhibition, confirmation counter-screen | inhibition, % at 5.9 µM | recombinant LYPLA2, FP-Rh probe fluorescence polarization | 1,100 tested, 72% active | shares compounds with LYPLA2 counter;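 active = mean inhibition across replicates above the hit cutoff set in the primary screen, cut at about 26% in these data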;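 also: blocked labeling of the enzyme by serine hydrolase FP-Rh probe lowers polarization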
LYPLA2 ABPP = LYPLA2 (human) inhibition, late stage results; inhibition, % at 20 µM; shares compounds with LYPLA2 counter; AID 652029; rhLYPLA2 in mouse brain proteome, gel ABPP FP-Rh; 150 tested, 30% active;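 active = inhibition of LYPLA2 enzyme probe labeling above about 50%, limit read from the data; inactive = inhibition below that limit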;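 also: loss of FP-Rh probe labeling of the LYPLA2 gel band measured as band density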
Each line names hits and unclear results; the compound was inactive in the other large screens (follow-up assays come after a bar, where shown).

O=C(CSc1ccccc1)N1CCCC(N2CCN(c3cccc(Cl)c3)CC2)C1 (stereo not drawn)	LYPLA2 counter 69.3 | LYPLA2 conf 64.0 | LYPLA2 ABPP inactive
O=[N+]([O-])c1ccc(Oc2cccc(F)c2)c2ccncc12	LYPLA2 counter 43.1 | LYPLA2 conf 43.5
O=C(NCC(=O)N1CCN(C/C=C/c2ccccc2)CC1)c1ccc(Br)cc1	none (no result: Fam108B inh, PME-1 inh, MEX-5 binding, LYPLA1 counter, LYPLA2 counter)
CCN1C(=O)CC(C(=O)Nc2ccc(F)cc2)SC1=Nc1ccc2c(c1)OCO2 (stereo not drawn)	LYPLA2 counter 35.5 | LYPLA2 conf inactive
CC1Sc2ccc(S(=O)(=O)N3CCC(C(N)=O)CC3)cc2NC1=O (stereo not drawn)	none
COc1cccc(S(=O)(=O)NCc2ccc(C(=O)N3CCN(Cc4ccccc4)CC3)cc2)c1	LYPLA2 counter 42.8 | LYPLA2 conf 48.9
Cc1ncc([N+](=O)[O-])n1CC(=O)Nc1ccc(Cl)cc1	LYPLA2 counter 47.1 | LYPLA2 conf 50.9 | LYPLA2 ABPP inactive
Cc1no[n+]([O-])c1COc1ccccc1/C=N/n1nnnc1N	none
Cc1nc([N+](=O)[O-])cn1CC(=O)Nc1ccc(F)c(Cl)c1	LYPLA2 counter 44.7 | LYPLA2 conf 59.1 | LYPLA2 ABPP 70.0
O=C(Cc1ccc([N+](=O)[O-])cc1)N1CCN(c2ccc([N+](=O)[O-])cc2)CC1	LYPLA2 counter 69.1 | LYPLA2 conf 69.4 | LYPLA2 ABPP 70.0
Cc1ccc(C)c(C2C(=O)c3ccccc3C2=O)c1	none
CS(=O)(=O)c1nc(-c2ccco2)cc(C(F)(F)F)n1	none
O=C(COC(=O)C1CCC1)Nc1cccc(S(=O)(=O)N2CCOCC2)c1	none
O=C(Nc1cc(S(=O)(=O)N2CCCCC2)ccc1N1CCOCC1)c1cc(=O)[nH]c2ccccc12	LYPLA2 counter 31.6 | LYPLA2 conf 26.6
CCC(=O)c1ccc(N2CCN(C(=O)c3ccc(Br)cc3)CC2)c(F)c1	LYPLA2 counter 29.6 | LYPLA2 conf 47.5
CCCCCCN1CC(=O)N2Cc3[nH]c4ccccc4c3C[C@H]2C1=O	LYPLA2 counter 58.4 | LYPLA2 conf 57.7 | LYPLA2 ABPP inactive
Cn1c(=O)cc(OCC(=O)N2CCN(c3cccc(C(F)(F)F)c3)CC2)c2ccccc21	LYPLA2 counter 32.6 | LYPLA2 conf 62.3 | LYPLA2 ABPP inactive
COc1ccc(C(=O)N2CCC(O)(c3ccc(F)cc3)CC2)cc1OC	none
O=C(Nc1ccc2oc(-c3ccncc3)nc2c1)c1ccc2c(c1)OCCO2	LYPLA2 counter 28.0 | LYPLA2 conf inactive
CCCCC1CCC(C(=O)N(C)CC(=O)Nc2cccc(OC)c2)CC1 (stereo not drawn)	none (no result: Fam108B inh, MEX-5 binding)
CC(C)(C)NC(=S)NCCc1ccccc1	MEX-5 binding inconclusive
O=[N+]([O-])c1cnc(Nc2ccc(Cl)cn2)c([N+](=O)[O-])c1	LYPLA2 counter 29.1 | LYPLA2 conf 32.4
CC(=O)N1CCN(C(=O)CN2C(=O)NC(C)(c3ccc4ccccc4c3)C2=O)CC1 (stereo not drawn)	none (no result: Fam108B inh, MEX-5 binding)
Fc1ccccc1COc1ccc(/C=N/n2cnnc2)cc1	LYPLA2 counter 26.2 | LYPLA2 conf inactive
COC(=O)c1cc(C(=O)OC)cc(-n2c(C)cc(C(=O)CC#N)c2C)c1	none
COc1cccc(N2CCN(C(=O)C3CCN(S(=O)(=O)c4ccc5c(c4)CC(C)N5C(C)=O)CC3)CC2)c1 (stereo not drawn)	LYPLA2 counter 40.3 | LYPLA2 conf 49.3
CN(C(=O)c1ccc(NC(=O)Cc2ccc(NC(=O)C3CCCN(C(=O)CCc4ccccc4)C3)cc2)cc1)C1CC1 (stereo not drawn)	LYPLA2 counter 57.8 (no result: Fam108B inh, MEX-5 binding) | LYPLA2 conf 50.4 | LYPLA2 ABPP inactive
CCOc1cc(/C=C2/N=C(c3ccc4c(c3)OCO4)OC2=O)ccc1OC(C)=O	none (no result: Fam108B inh, MEX-5 binding)
CC12CCC(c3c(C(=O)N4CCOCC4)nn(-c4ccccc4)c31)C2(C)C (stereo not drawn)	LYPLA2 counter 27.6 | LYPLA2 conf inactive
Cn1c(=O)c2c(ncn2CC(=O)N/N=C/C(Br)=C/c2ccccc2)n(C)c1=O	LYPLA2 counter 26.9 | LYPLA2 conf 38.8

Screening data deposited in PubChem by several laboratories.
